Assay results: PubChem BioAssay AID1159580 (chemical genetic matrix, 2015)
Where “and” joins values, the source holds several entries; their conditions need not be identical. Equal entries are not always repeated. Out of some 5,500 compounds screened, about 2,000 (36%) were called active. Not shown: some 18% with an inconclusive outcome. Rule as the data show it: active = normalized growth mostly below about 0.91 (no sharp cut-off); inconclusive = no clear call, values can overlap the other calls; inactive = mostly above about 0.92. This is one part of the list.

Experiment: chemical genetic growth profiling, strain panel (AID 1159580);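 also: tested at 20 µM; growth read once vehicle control cultures reached saturation at 30 °C; 1 = growth at the plate median or of vehicle wells; lower values mean less growth of the strain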
Conditions: S. cerevisiae deletion strains, growth OD

Measured: normalized growth

Nc1nc2c(c(=O)[nH]1)N(C=O)C(CNc1ccc(C(=O)N[C@@H](CCC(=O)O)C(=O)O)cc1)CN2 (some centres not stated)
inactive: locus YAL021C, strain ccr4, stronger effect = lower value 0.973 | locus YAL026C, strain drs2, stronger effect = lower value 1 | locus YAL030W, strain snc1, stronger effect = lower value 0.969 | locus YBL061C, strain skt5, stronger effect = lower value 0.975 | locus YBR009C, strain hhf1, stronger effect = lower value 1.02 | locus YBR021W, strain FUR4, stronger effect = lower value 0.988 | locus YBR023C, strain chs3, stronger effect = lower value 0.971 | locus YBR171W, strain sec66, stronger effect = lower value 0.94 | locus YBR229C, strain ROT2, stronger effect = lower value 0.991 | locus YBR231C, strain swc5, stronger effect = lower value 0.943 | locus YBR279W, strain paf1, stronger effect = lower value 0.991 | locus YCL011C, strain gbp2, stronger effect = lower value 0.99 | locus YCL016C, strain dcc1, stronger effect = lower value 1.02 | locus YCL029C, strain bik1, stronger effect = lower value 0.985 | locus YCL061C, strain MRC1, stronger effect = lower value 0.964 | locus YCL069W, strain vba3, stronger effect = lower value 0.971 | locus YCR088W, strain abp1, stronger effect = lower value 0.971 | locus YDL005C, strain med2, stronger effect = lower value 0.963 | locus YDL035C, strain GPR1, stronger effect = lower value 1.01 | locus YDL040C, strain nat1, stronger effect = lower value 0.974 | locus YDL074C, strain BRE1, stronger effect = lower value 0.999 | locus YDL101C, strain DUN1, stronger effect = lower value 0.987 | locus YDL185W, strain tfp1, stronger effect = lower value 0.986 | locus YDL192W, strain arf1, stronger effect = lower value 0.981 | locus YDR001C, strain nth1, stronger effect = lower value 0.956 | locus YDR069C, strain doa4, stronger effect = lower value 0.94 | locus YDR101C, strain arx1, stronger effect = lower value 1 | locus YDR137W, strain rgp1, stronger effect = lower value 0.947 | locus YDR159W, strain sac3, stronger effect = lower value 1.01 | locus YDR162C, strain NBP2, stronger effect = lower value 1 | locus YDR195W, strain ref2 0.906 | locus YDR297W, strain sur2, stronger effect = lower value 0.972 | locus YDR318W, strain mcm21, stronger effect = lower value 0.985 | locus YDR334W, strain swr1, stronger effect = lower value 0.934 | locus YDR335W, strain msn5, stronger effect = lower value 0.964 | locus YDR388W, stronger effect = lower value 0.985 | locus YDR392W, strain spt3, stronger effect = lower value 1.1 | locus YDR502C, strain sam2, stronger effect = lower value 0.985 | locus YEL003W, strain gim4, stronger effect = lower value 0.971 | locus YEL037C, strain rad23, stronger effect = lower value 0.978 | locus YEL061C, strain CIN8 (second series), stronger effect = lower value 0.953 | locus YEL061C, strain CIN8, stronger effect = lower value 0.996 | locus YER015W, strain faa2, stronger effect = lower value 1.01 | locus YER016W, strain bim1, stronger effect = lower value 0.99 | locus YER110C, stronger effect = lower value 0.978 | locus YER111C, strain swi4, stronger effect = lower value 0.968 | locus YER155C, strain BEM2 (second series), stronger effect = lower value 0.954 | locus YER155C, strain BEM2, stronger effect = lower value 0.981 | locus YER167W, strain BCK2, stronger effect = lower value 0.993 | locus YFR010W, strain ubp6, stronger effect = lower value 0.931 | locus YGL078C, strain dbp3, stronger effect = lower value 0.967 | locus YGL086W, strain mad1, stronger effect = lower value 1 | locus YGL167C, strain pmr1, stronger effect = lower value 0.957 | locus YGL173C, strain kem1, stronger effect = lower value 0.966 | locus YGL227W, strain vid30, stronger effect = lower value 0.964 | locus YGL240W, strain doc1, stronger effect = lower value 0.94 | locus YGL248W, strain PDE1, stronger effect = lower value 0.982 | locus YGL253W, strain hxk2, stronger effect = lower value 0.986 | locus YGR135W, strain pre9, stronger effect = lower value 0.945 | locus YGR252W, strain gcn5, stronger effect = lower value 0.948 | locus YHR013C, strain ard1, stronger effect = lower value 0.972 | locus YHR027C, strain rpn1, stronger effect = lower value 0.972 | locus YHR030C, strain SLT2, stronger effect = lower value 0.993 and 0.985 | locus YHR079C, strain IRE1 (second series), stronger effect = lower value 0.989 | locus YHR079C, strain IRE1, stronger effect = lower value 1 | locus YHR094C, strain hxt1, stronger effect = lower value 0.984 | locus YHR129C, strain ARP1, stronger effect = lower value 0.99 | locus YHR142W, strain chs7, stronger effect = lower value 0.957 | locus YHR200W, strain rpn10, stronger effect = lower value 0.986 | locus YIL066C, strain RNR3, stronger effect = lower value 0.989 | locus YIL073C, strain SPO22, stronger effect = lower value 1.01 | locus YIL125W, strain kgd1, stronger effect = lower value 0.989 | locus YIR030C, strain dcg1, stronger effect = lower value 0.979 | locus YJL092W, strain hpr5, stronger effect = lower value 0.963 | locus YJL095W, strain BCK1 (second series), stronger effect = lower value 0.967 | locus YJL095W, strain BCK1, stronger effect = lower value 0.975 and 1.02 | locus YJL115W, strain asf1, stronger effect = lower value 0.949 | locus YJL129C, strain trk1, stronger effect = lower value 0.954 | locus YJL134W, strain LCB3, stronger effect = lower value 0.991 | locus YJL154C, strain vps35, stronger effect = lower value 0.959 | locus YJL164C, strain tpk1, stronger effect = lower value 1.02 | locus YJL166W, strain qcr8, stronger effect = lower value 0.932 | locus YJL168C, strain set2, stronger effect = lower value 0.981 | locus YJL187C, strain SWE1 (second series), stronger effect = lower value 0.985 | locus YJL187C, strain SWE1, stronger effect = lower value 0.977 | locus YJR043C, strain POL32, stronger effect = lower value 1.01 | locus YJR066W, strain TOR1, stronger effect = lower value 0.969 | locus YJR075W, strain HOC1, stronger effect = lower value 0.993 | locus YKL009W, strain mrt4, stronger effect = lower value 0.996 | locus YKL068W, stronger effect = lower value 0.991 | locus YKL085W, strain MDH1 (second series), stronger effect = lower value 0.979 | locus YKL085W, strain MDH1, stronger effect = lower value 0.979 | locus YKL160W, strain elf1, stronger effect = lower value 0.972 | locus YKL190W, strain CNB1, stronger effect = lower value 1 | locus YKR001C, strain vps1, stronger effect = lower value 0.997 | locus YKR026C, strain gcn3, stronger effect = lower value 0.961 | locus YKR091W, strain srl3, stronger effect = lower value 0.984 | locus YLL001W, strain dnm1, stronger effect = lower value 0.926 | locus YLL026W, stronger effect = lower value 0.948 | locus YLL041C, strain sdh2, stronger effect = lower value 0.976 | locus YLR027C, strain aat2, stronger effect = lower value 0.958 | locus YLR039C, strain RIC1, stronger effect = lower value 0.958 | locus YLR058C, strain SHM2, stronger effect = lower value 0.983 | locus YLR102C, strain apc9, stronger effect = lower value 0.989 | locus YLR113W, strain HOG1, stronger effect = lower value 1.02 | locus YLR221C, strain rsa3, stronger effect = lower value 1.01 | locus YLR258W, strain gsy2, stronger effect = lower value 1.01 | locus YLR262C, strain YPT6 (second series), stronger effect = lower value 0.941 | locus YLR262C, strain YPT6, stronger effect = lower value 1.02 | locus YLR268W, strain sec22, stronger effect = lower value 0.984 | locus YLR320W, strain mms22, stronger effect = lower value 1.01 | locus YLR330W, strain CHS5, stronger effect = lower value 0.988 | locus YLR342W, strain FKS1 (second series), stronger effect = lower value 1 | locus YLR342W, strain FKS1, stronger effect = lower value 0.955 | locus YLR357W, strain rsc2, stronger effect = lower value 0.928 | locus YLR370C, strain arc18, stronger effect = lower value 0.959 | locus YLR371W, strain rom2, stronger effect = lower value 0.975 | locus YLR384C, strain iki3, stronger effect = lower value 0.958 | locus YLR418C, strain cdc73, stronger effect = lower value 0.938 | locus YML016C, strain PPZ1, stronger effect = lower value 0.992 | locus YML032C, strain rad52, stronger effect = lower value 0.999 | locus YML120C, strain ndi1, stronger effect = lower value 0.956 | locus YML124C, strain tub3, stronger effect = lower value 0.991 | locus YMR058W, strain fet3, stronger effect = lower value 0.954 | locus YMR078C, strain ctf18, stronger effect = lower value 0.981 | locus YMR125W, strain sto1, stronger effect = lower value 0.965 | locus YMR129W, stronger effect = lower value 0.971 | locus YMR205C, strain PFK2, stronger effect = lower value 0.978 | locus YMR223W, strain ubp8, stronger effect = lower value 0.959 | locus YMR231W, strain pep5, stronger effect = lower value 0.964 | locus YMR307W, strain GAS1, stronger effect = lower value 0.961 | locus YNL067W, strain RPL9B, stronger effect = lower value 0.999 | locus YNL071W, strain lat1, stronger effect = lower value 0.984 | locus YNL128W, strain TEP1, stronger effect = lower value 0.979 | locus YNL183C, strain NPR1, stronger effect = lower value 0.97 | locus YNL209W, strain ssb2, stronger effect = lower value 0.986 | locus YNL233W, strain BNI4, stronger effect = lower value 0.986 | locus YNL248C, strain rpa49, stronger effect = lower value 0.978 | locus YNL250W, strain rad50, stronger effect = lower value 0.977 | locus YNL271C, strain bni1, stronger effect = lower value 0.967 | locus YNL298W, strain CLA4, stronger effect = lower value 0.985 | locus YNL307C, strain MCK1, stronger effect = lower value 0.99 | locus YNL322C, strain KRE1 (second series), stronger effect = lower value 0.965 | locus YNL322C, strain KRE1, stronger effect = lower value 0.995 | locus YNR049C, strain mso1, stronger effect = lower value 0.971 | locus YNR052C, strain pop2, stronger effect = lower value 0.984 | locus YOL006C, strain TOP1, stronger effect = lower value 0.964 | locus YOL012C, strain htz1 0.703 | locus YOL147C, strain pex11, stronger effect = lower value 0.978 | locus YOR001W, strain rrp6, stronger effect = lower value 0.943 | locus YOR061W, strain CKA2, stronger effect = lower value 0.992 | locus YOR069W, strain VPS5, stronger effect = lower value 0.989 | locus YOR070C, strain gyp1, stronger effect = lower value 0.991 | locus YOR080W, strain dia2, stronger effect = lower value 0.966 | locus YOR083W, strain WHI5, stronger effect = lower value 0.961 | locus YOR106W, strain vam3, stronger effect = lower value 0.943 | locus YOR136W, strain idh2, stronger effect = lower value 0.99 | locus YOR144C, strain elg1, stronger effect = lower value 0.992 | locus YOR184W, strain ser1, stronger effect = lower value 0.978 | locus YOR231W, strain MKK1, stronger effect = lower value 1.02 | locus YOR265W, strain rbl2, stronger effect = lower value 0.965 | locus YOR270C, strain vph1, stronger effect = lower value 0.957 | locus YOR290C, strain snf2, stronger effect = lower value 1.01 | locus YOR316C, strain cot1, stronger effect = lower value 0.987 | locus YPL051W, strain arl3, stronger effect = lower value 0.985 | locus YPL055C, strain LGE1, stronger effect = lower value 0.981 | locus YPL078C, strain atp4, stronger effect = lower value 0.904 | locus YPL106C, strain sse1, stronger effect = lower value 0.947 | locus YPL240C, strain hsp82, stronger effect = lower value 0.968 | locus YPL256C, strain CLN2, stronger effect = lower value 0.993 | locus YPR119W, strain clb2, stronger effect = lower value 0.986 | locus YPR141C, strain kar3, stronger effect = lower value 0.977 | locus YPR163C, strain tif3, stronger effect = lower value 0.976 | locus YPR167C, strain met16, stronger effect = lower value 0.986 | strain wtn01, stronger effect = lower value 0.981

CN(Cc1cnc2nc(N)nc(N)c2n1)c1ccc(C(=O)N[C@H](CCC(=O)O)C(=O)O)cc1
inactive: locus YAL040C, strain CLN3, stronger effect = lower value 1 | locus YER002W, strain NOP16, stronger effect = lower value 0.996 | locus YNL175C, strain NOP13, stronger effect = lower value 1 | locus YNL197C, strain WHI3, stronger effect = lower value 1.01 | locus YNL224C, strain SQS1, stronger effect = lower value 0.981 | locus YOR083W, strain WHI5 (second series), stronger effect = lower value 1.04 | locus YPL241C, strain CIN2, stronger effect = lower value 0.984
